The text below walks through data of the supplement of paper PMC6555819.

This assay relates to LXRb:RXRa (NR concentration 270 nM, RXRa partner concentration 90 nM). The assay is described as follows: PBM binding z-score (relative to random genomic background probes); higher = stronger binding; sequences stand for … in GC…GCGATTGACAGCGTAGAATGAAGG
In a few lines: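 Regression normalization was applied to scanned fluorescence from custom Agilent 4×180K protein-binding microarrays. Before scanning, arrays were incubated 1 h with ligand-free nuclear receptor dimers, and binding was detected with antibodies against each partner (one per run). Binding z-scores use the random background probes as reference.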
Turning to ATATGTAGGTTAAGGGTCAGTCAGGTTGGTTCGC, the PBM binding z-score is 3.34. Consider TTACCAAGGTGAAAGGGCGTTGATGCACGCCTTG, for which the PBM binding z-score came to 0.742. The figure for CGTCAAAGTTCGACTAAGGTAACGTAAAGCACGC is 1.16; for CAAACTAGGGCAAGGTCAAAGTCGGTTTGTGCCA it is 3.77; for ACTATTAGTTGACTTACGGCAACCGATACGACGC it is 0.412. The figure for CCGACTGGGGCATAAGGTTACTATAAGCCAGCCC is 1.26; for GCAGACAGGTGAAACGCAGGGAACTCAGGGTGGC it is -0.514. The figure for TAGCCTACGTCATGCGGGCCAGTATAGTGTCGGC is -1.15; for CCTACTGGGCCACGGTCATTGATCAGTCAAAGCA it is -0.408; for CGAACTAGGTCAAGGACAGTGATTCTCCGCACGC it is 1.56. As for CCAGACAGGTGAAAGATAACTCAGTCTGGTACGC, the PBM binding z-score is -0.0465. The sequence TATACAGGGTCAAAGGCCAGGGTACGAATGTCGA yielded a PBM binding z-score of 4.8.

Turning to CCTAGTTGGTCAAGGTCACAAACGCTATAGGTAC, the PBM binding z-score turned out to be 3.45. As for CGTCCAAGGTCAGAGAGGTCAGGGAATGCCGAGT, the figure is 4.51; as for GCCTACGGGTCAAAGGTTATAGCATGAATAGAAT, 5.59. As for GGCACGAGGGCAAAGTTGATAGCATCTGTCGACG, the figure is 0.776; as for GCAGACAGGTGAAACGCAGGTAAATCAGGGTGGC, -0.258; as for TCTAGTTGGTCACGGAGGTGACACACGACGGGTA, 0.335. CAAGACAGGTGAGAAGGTAACTCAGCCTCGATTA registered a PBM binding z-score of 0.183. As for TCGAGTAGGTTAGTCGGGGCATTAAGCCAACATA, the figure is 0.387. The figure for CTACCAAGGTGAAAAAGGTCGTTGATTACTATTC is 1.86; for ACTAGCAGGCCAAGTTTGGGTCAGTCAAACAAAG it is -0.0247.
